This is a sample that favours compounds with a hit; in the whole collection about 19% have one here.
HT1080 IDH1KD tx = qHTS for induction of synthetic lethality in tumor cells producing 2HG: qHTS for the HT-1080-IDH1KD cell line | 360,000 compounds, 2% hits | HT-1080 IDH1 knockdown viability, ATP luminescence, 48 h | Potency, µM (doses to about 46.1 µM), inactives show at the highest dose activity, negative = toxicity, most hits filed as cytotoxic;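 further: potency means the concentration at half of the fitted maximal effect; 0% = DMSO wells and -100% = cell-free medium wells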
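HT-1080-IDH1KD cells (IDH1 knocked down), 750/well in RPMI with 5% FBS, treated with compound 48 h at 37 degrees C. Viability by CellTiter-Glo luminescence, normalised to DMSO and no-cell wells; concentration-response curves classed.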
IL-1B inflam inh = qHTS for Inhibitors of Inflammasome Signaling: IL-1-beta AlphaLISA Primary Screen | THP-1 LPS/ATP IL-1B secretion, AlphaLISA, 16 h; active compounds read low | activity change, % at 57.5 µM | 360,000 compounds, 4.7% hits; in the data active means activity change below about -50%; inconclusive means mostly about -30% to -49%
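Secreted IL-1B measured by AlphaLISA bead assay after 16 h compound exposure of THP-1 cells; compounds (final up to 57.5 uM) added 1 h before LPS (250 ng/mL) and ATP (1.25 mM) stimulation; lower signal means less secretion.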
HT1080-NT tox = qHTS for induction of synthetic lethality in tumor cells producing 2HG: qHTS for the HT-1080-NT fibrosarcoma cell line; HT-1080-NT fibrosarcoma viability, CellTiter-Glo ATP luminescence, 48 h; Potency, µM (top dose mostly 46.1 µM), for the others: at the highest dose activity, negative = less viability, most hits filed as cytotoxic; 360,000 compounds, 1.6% hits; AID 686970, 2013;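 further: NT is the 2HG producing partner of a matched IDH1 knockdown line; potency means the concentration at half of the fitted maximal effect; 0% = DMSO-treated cells and -100% = media-only wells without cells; nearly all actives have a fitted effect of over 55% in size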
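Read-out is CellTiter-Glo luminescence after 10 minutes at room temperature, following 48 hours' compound treatment of HT-1080-NT cells (750 cells/well, RPMI, 5% FBS, 37 degrees C).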
TDP1 cell CPT = qHTS for Inhibitors of human tyrosyl-DNA phosphodiesterase 1 (TDP1): qHTS in cells in presence of CPT. chicken DT40 Tdp1-/-;hTDP1 cells + 20 nM CPT, ATP luminescence, 48 h. Potency, µM (series often up to 46.2 µM), without a hit: at the highest dose activity change, negative = growth inhibition, usual class: inhibitors. 420,000 compounds, 12% hits; further: potency means the concentration at half of the fitted maximal effect; nearly all actives have a fitted effect of over 55% in size
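Chicken DT40 Tdp1-/- cells stably complemented with human TDP1 were seeded at 400 cells/well in medium containing 20 nM camptothecin, exposed to pin-transferred compounds, and grown at 37 °C for at least 48 hr. Viability was read as ATP luminescence.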
TDP1 cell noCPT = qHTS for Inhibitors of human tyrosyl-DNA phosphodiesterase 1 (TDP1): qHTS in cells in absence of CPT | DT40 Tdp1-/- hTDP1 cells, no CPT, ATP luminescence, 48 h | Potency, µM (series often up to 46.2 µM), inactives show top-dose activity change, negative = growth inhibition, actives largely listed as inhibitors | 420,000 compounds, 15% hits | AID 686978, 2013; further: potency means the concentration at half of the fitted maximal effect; nearly all actives have a fitted effect of over 55% in size
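Seeded 400 DT40-hTDP1 cells/well (vehicle DMSO, no 20 nM CPT); pinned compounds; ≥48 hr at 37 °C; CellTiter-Glo luminescence as viability measure.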
Numbers without * were called inactive; ? = inconclusive; nt = no result given; [ ] = another dose, or the depositor's remark. Unless noted, the call rests on the fitted dose curve; in most records, active means well fitted curve in the direction sought with a large enough effect; inconclusive means small, poorly fitted or top-dose-only effect, or another doubt; inactive means no such curve, though single readings can be large; an effect the other way counts as inactive or inconclusive. Unless noted, on the % scale 0 is the no-effect control and ±100 the full control effect.

SMILES	HT1080 IDH1KD tx	IL-1B inflam inh	HT1080-NT tox	TDP1 cell CPT	TDP1 cell noCPT
COc1ccc(NC(=O)CN(c2ccc(OC)c(Cl)c2)S(=O)(=O)c2ccccc2)c(OC)c1	-4%	39	-13%	?	23µM*
CCOC(=O)[C@]12CCCC=C1N(Cc1cccc3ccccc13)C(=O)[C@H](CC(=O)NCCCN1CCCC1=O)C2	4%	0	10%	?	?
CC(NC(=O)CCCN1C(=O)CCn2nc(-c3cn(C)c4ccccc34)cc21)c1ccccc1 (centres undefined)	nt	nt	nt	?	23µM*
COc1cc(Cl)c(C)cc1NC(=O)c1cnn(-c2ccc(C)cc2)c1-n1cccc1	nt	nt	nt	2%	-7%
O=S1(=O)CC(N2CCCC2)CN1Cc1ccc(F)cc1 (centres undefined)	20%	20	11%	-1%	-25%
COc1ccc(NC(=O)C2CCN(c3nc4ccccc4nc3C(F)(F)F)CC2)cc1	nt	nt	nt	-22%	-19%
O=C(Nc1cccnc1)C1CCCN(c2ncnc3c2nc2n3CCCCC2)C1 (centres undefined)	-9%	26	-3%	-30%	?
Cc1ccc(CC(NC(=O)C2CCCCC2)C(=O)O)cc1 (centres undefined)	1%	49	1%	0%	10%
Cc1cc(NC(=S)N(CCN2CCCCC2)Cc2ccco2)ccc1Cl	-18%	-97*	-23%	?	?
O=C(Nc1nc2ccc(F)cc2s1)c1nc(S(=O)(=O)Cc2ccccc2F)ncc1Cl	nt	nt	nt	3.3µM*	2.6µM*
Cc1ccc(S(=O)(=O)N=N/C=C2\C=CC=CN2O)cc1	2%	-12	7%	-24%	?
Cc1cc(C)c2c(N)c(C(=O)c3ccccc3Cl)sc2n1	-9%	-9	-8%	-29%	?
CCc1sc(C(=O)Nc2cccnc2)cc1Br	-7%	-22	-16%	-28%	-7%
O=C(NCCc1ccccn1)C1CC12CCN(C(=O)c1ccc(F)cc1Cl)CC2 (centres undefined)	nt	nt	nt	23%[9.04 µM]	-10%
COCCCNC(=O)c1cc(Cc2ccccc2)sc1N	7%	24	-1%	?	?
CCOC(=O)c1c(S(=O)(=O)N2CCCCC2C)c(C)n(C)c1C (centres undefined)	-2%	26	10%	?	10µM*
COc1ccc(C2C(C#N)=C(N)Oc3cc(C)[nH]c(=O)c32)c(OC)c1OC (centres undefined)	7%	13	7%	-4%	0%
Cc1ccc(/C=C2/SC(=O)NC2=S)o1	-3%	-12	9%	-24%	-18%
CCC(Sc1nc2nccnc2c(=O)n1Cc1ccc(F)cc1)C(=O)NC1CCCCC1 (centres undefined)	nt	nt	nt	21µM*	?
O=C(Nc1ccc(S(=O)(=O)N2CCOCC2)cc1)c1cc(-c2ccccc2O)n[nH]1	-16%	?	-3%	-19%	1%
O=C1NC[C@H](Cc2ccc(O)cc2)N(C[C@@H]2CCCN2C[C@H](Cc2ccccc2)N2C[C@H](Cc3ccc(O)cc3)N(CC3CCCCCC3)C(=O)C2=O)C1=O	-18%	-56*	-29%	?	?
Cc1ccc(Cn2nnc3c(=O)[nH]c(C4CCCN(C(=O)Nc5ccc(F)cc5F)C4)nc32)cc1 (centres undefined)	?	-10	?	?	-24%
CCOC(=O)[C@]12CCCC=C1N(Cc1cccc3ccccc13)C(=O)[C@H](CC(=O)NCc1ccc(C)o1)C2	?	-2	?	?	?
Cc1cccc(-c2nc(SCC(=O)N3CCc4ccccc43)c3c(=O)n(C)c(=O)n(C)c3n2)c1	nt	nt	nt	10%	3%
COc1ccc(-c2noc(CCC(=O)N3CCN(c4ccc(F)cc4)CC3)n2)cc1	6%	23	3%	-27%	-15%
SMILES	HT1080 IDH1KD tx	IL-1B inflam inh	HT1080-NT tox	TDP1 cell CPT	TDP1 cell noCPT
Cc1cc(OCc2cc(C(=O)NCCN3CCCCC3CO)no2)cc(C)c1Cl (centres undefined)	?	-62*	?	?	?
CCOc1ccc2[nH]cc(S(=O)(=O)c3ccc(Cl)cc3)c(=O)c2c1	-14%	2	-14%	9.2µM*	9.2µM*
Oc1cccc2ccc(/C=C/c3c(F)cccc3Cl)nc12	?	17	-11%	?	?
N#CCCn1cc(C(=O)O)c(-c2cc3ccccc3o2)n1	13%	8	10%	0%	4%
CC1(NC(=S)N(CCO)CCO)CCS(=O)(=O)C1 (centres undefined)	14%	-2	15%	-7%	-6%
Cc1ccc2cc(CN(C(=O)c3ccc4c(c3)OCO4)C3CC3)c(N(C)C)nc2c1	nt	nt	nt	6%[9.04 µM]	-17%
COCCn1c(C)cc(C(=O)COC(=O)c2ccc3ncsc3c2)c1C	-29%	-12	2%	13µM*	15µM*
O=C(CN1CCN(S(=O)(=O)c2ccc(Cl)cc2)CC1)Nc1ccc2c(c1)OCO2	-13%	-19	-4%	?	29µM*
O=C(NCCC1CCCCN1S(=O)(=O)c1ccccc1)C(=O)Nc1ccc(F)cc1 (centres undefined)	-3%	?	3%	?	?
Cc1ccc(NC(=O)c2cccc3c2C(=O)N(C2CCCCC2)C3)c(Cl)c1	4%	nt	-3%	18µM*	-29%
CCOc1cnn(-c2ccccc2)c(=O)c1Cl	16µM*	?	?	?	16µM*
CC(=O)c1ccc(N2CCN(C(=O)C3CCN(S(=O)(=O)c4ccc5c(c4)CC(C)N5C(C)=O)CC3)CC2)cc1 (centres undefined)	-4%	-8	0%	18µM*	?
CC(C)OC(=O)c1c(NS(=O)(=O)c2ccccc2)sc2c1CCCC2	?	0	-16%	6.5µM*	5.2µM*
CC(=O)c1cccc(NC(=O)c2cc3nc(-c4ccc(Br)cc4)cc(C(F)(F)F)n3n2)c1	nt	nt	nt	6.5µM*	6.5µM*
COc1cccc(CCNC(=O)c2c(O)nc3c(C)cccn3c2=O)c1	nt	nt	nt	18µM*	?
Cc1cc(/C=C(\C#N)C(=O)Nc2ccccc2)c(C)n1-c1ccc(F)cc1	nt	nt	nt	-8%	2%
O=C(N/N=C/c1cccc([N+](=O)[O-])c1)c1cc(-c2ccc3c4c(cccc24)CC3)n[nH]1	-8%	-3	-20%	?	?
COc1ccc(C2c3c(oc4ccccc4c3=O)C(=O)N2CCCN2CCOCC2)cc1 (centres undefined)	5%	7	3%	?	23µM*
CCc1ccccc1NC(=O)C1CCCN1C(=O)Nc1ccc(C)cc1 (centres undefined)	-1%	14	4%	3%	-13%
Cc1cccc([C@@H]2C[C@H]3CN(Cc4cccc(Cl)c4)C(=O)[C@]34CCCN24)n1	-3%	-14	2%	?	?
COc1ccccc1CNC(=O)C1CCCN1S(=O)(=O)c1cccc2cccnc12 (centres undefined)	-2%	6	8%	-19%	?
Cc1cccc(CNC(=O)CN2C(=O)CSc3c2c(C)nn3-c2ccccc2)c1	nt	nt	nt	?	-23%

Screening data deposited in PubChem by National Center for Advancing Translational Sciences (NCATS).
